Rows were chosen to be rich in hits. Some 6.9% of all compounds tested hit in one or more screens of this group.
Mdm2-MdmX inh – disrupts the human Mdm2-MdmX interaction; actives 3% (n = 330,000); SaOS-2 split-luciferase Mdm2/MdmX complementation, luminescence; O15151+Q00987; AID 485346; inhibition, % at 8 µM;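 active = inhibition of at least 50% at 8 µM in the primary screen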
Beta cell apopt – beta cell apoptosis inhibition. INS-1E cytokine-induced death, ATP luminescence, 48 h; percent of positive-control rescue, neutral wells zero. protection from apoptosis, % (test concentration not listed). actives 0.8% (n = 300,000). AID 435005;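 active = Every replicate reaches about 75%, or at least half do and their mean reaches it too, limit read from the data; inconclusive = At least half of replicates reach the limit but their mean does not; inactive = Under half of replicates reach the limit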;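 note: 0% = cytokine-treated negative control wells and 100% = positive control rescue; higher means more ATP so stronger rescue from cytokine killing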
MPTP inh – permeability transition pore inhibition; actives 1.4% (n = 360,000); inhibition, % at 10 µM; isolated mouse mitochondria, Ca2+ swelling absorbance, 30 min;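 active = inhibition of 50% or more, scaled per plate between neutral and stimulator controls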;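 note: 0% = DMSO wells given calcium and 100% = 1 mM EGTA wells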
SKKanGAS inh – SKKanGAS growth inhibition; S. pyogenes SKKanGAS, kanamycin growth, BacTiter-Glo, 6 h; inhibition, % at 7.5 µM; actives 1.3% (n = 300,000);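 active = mean replicate score, as percent of positive control median, at least 50; inconclusive = mean below 50 but one replicate at or above 50; inactive = mean and every replicate below 50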;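 note: strain carries kanamycin resistance gene driven by streptokinase promoter and grows in 40 µg/ml kanamycin; loss of luminescence reflects streptokinase promoter inhibition or plain growth inhibition; 0% = median of DMSO wells and 100% = positive control at its reference dose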
CSC inhib – blocks cancer stem cells. cancer stem cell-like cells viability, luminescence. actives 1.1% (n = 300,000). inhibition, % at 7.5 µM; in the data active = inhibition above about 75%; inconclusive = no clear call, values can overlap the other calls; tested in HMLE shEcad cells
GRIN3A LBD mod – modulates the human NR3A ligand-binding domain; NR3A LBD differential scanning fluorimetry, Tm shift; 0% = protein alone, 100% = glycine-bound protein; actives 2.5% (n = 340,000); Tm shift relative to glycine control, % at 25 µM;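 active = melting temperature shift of at least 10% of the positive control shift, at one fixed dose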
Mdm2-MdmX conf – human Mdm2/MdmX binding inhibition, confirmed; AID 489028; inhibition, % at 8 µM; actives 55% (n = 10,000); shares compounds with Mdm2-MdmX inh; luminescent assay; in the data active = inhibition above about 40%
FLuc counter – counter-screen for Mdm2/MdmX inhibitors: full-length luciferase. shares compounds with Mdm2-MdmX inh. SaOS-2 full-length luciferase counterscreen, luminescence. inhibition, % at 8 µM. actives 77% (n = 6,200);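 active = mean inhibition at 8 µM reaching about 37%, which flags the compound as non-specific, limit read from the data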;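 note: p53-null SaOS-2 cells with luciferase driven by a doxycycline-inducible promoter; compound on cells about two nights before reading with doxycycline added after day one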
Starred values were filed as active, the others as inactive; u = inconclusive; x = not tested or not shown.

SMILES	Mdm2-MdmX inh	Beta cell apopt	MPTP inh	SKKanGAS inh	CSC inhib	GRIN3A LBD mod	Mdm2-MdmX conf	FLuc counter
CC(=O)Oc1ccc(N(C(C)=O)S(=O)(=O)c2ccc3ccccc3c2)cc1	22	-7	1	2	6	8	x	x
COc1ccc(CC(=O)Nc2ccc(/C(C)=N/NC(=O)c3cccc([N+](=O)[O-])c3)cc2)cc1	57*	-3	0	1	-3	2	-4	x
Cc1ccc(Nc2nc(-c3ccc(S(=O)(=O)N4CCOCC4)cc3)cs2)cc1Cl	63*	15	23	2	23	26*	13	x
CCOc1ccccc1NC(=O)NNC(=O)c1ccc2ccccc2c1	60*	2	-2	0	x	0	50*	83*
CCOC(=O)N1CCN(C(=O)c2ccc3nc(N4CCCCC4)sc3c2)CC1	-11	4	15	8	0	0	x	x
O=C(CSc1ccccc1)NCC1(N2CCOCC2)CCCCC1	7	x	-3	0	4	-1	x	x
O=C(NNC(=O)c1cccnc1Cl)c1ccc(F)cc1	0	-7	-2	-7	-9	0	x	x
CCN(CC)CCCN(C(=O)c1ccccc1F)c1nc(-c2ccc(OC)cc2)cs1	50*	-5	0	12	4	-1	42*	69*
O=C(N/N=C/c1sc(N2CCOCC2)nc1-c1ccccc1)c1cccc(S(=O)(=O)N2CCCC2)c1	79*	107*	0	9	26	-6	72*	41*
CCN(CC(O)COc1ccc(OCC(O)CN(CC)C2CCCCC2)cc1)C1CCCCC1 (stereo not given)	69*	3	6	1	8	-2	12	x
Cc1ccccc1-c1nc(CN2CCC(C(=O)NC3CCCCC3)CC2)c(C)o1	4	-1	-1	-1	8	-3	x	x
CCc1nnc(NC(=O)C2CCN(S(=O)(=O)c3ccc(C)cc3)CC2)s1	53*	-7	1	31	1	1	-2	x
O=C(CSc1ccc2nnc(-c3cccnc3)n2n1)Nc1ccc(F)cc1F	18	x	0	2	-1	2	x	x
N#CCOC(=O)c1c2c(nc3ccccc13)CCC2	4	1	-3	-16	5	-2	x	x
O=C1CC(c2ccccc2F)c2cc3c(cc2N1)CCC3 (stereo not given)	58*	x	0	3	x	0	58*	57*
COC(=O)Cn1c(=NC(=O)c2nc3ccccc3s2)sc2cc(S(N)(=O)=O)ccc21	28	47	-1	12	28	-2	x	x
CCN1CCN(C(=O)c2cc(-c3ccc(Cl)s3)nc3ccccc23)CC1	10	x	0	2	x	1	x	x
Cn1nc(-c2ccccc2)cc1NC(=O)C1CCCCC1	1	9	0	-14	16	-1	x	x
COCCNC(=S)NNC(=O)c1cccs1	-7	-3	-1	-11	13	0	x	x
COC(=O)[C@@]1(Cc2ccc(OC)cc2)[C@@H]2C(=CC(=O)[C@H]2CC(=O)C(=O)N2CCCC2)CN1C(=O)c1ccccc1	69*	-16	-1	x	37	4	22	x
CCc1ccc2[nH]c3nc(SCc4nnc(-c5ccc(C)cc5)o4)nnc3c2c1	70*	1	7	-6	8	-2	27	x
Nc1ccc(C#Cc2ccc3sc4ccccc4c(=O)c3c2)cc1	-218	x	2	2	28	1	x	x
O=C(C[C@H]1C[C@H](C(=O)N2CCOCC2)[C@@]2(CCC3CCCC3)c3[nH]c4cc(-c5ccco5)ccc4c3CCN2C1=O)NCCc1ccccn1	81*	x	0	x	x	-1	0	x
CC(=O)c1sc(-c2ccc(Cl)cc2)nc1C	-21	4	0	-1	-7	-1	x	x
O=S(=O)(c1ccccc1)c1nnn2c1nc(NC1CCN(Cc3ccccc3)CC1)c1ccccc12	54*	24	-3	8	17	3	33	x
SMILES	Mdm2-MdmX inh	Beta cell apopt	MPTP inh	SKKanGAS inh	CSC inhib	GRIN3A LBD mod	Mdm2-MdmX conf	FLuc counter
CCOc1ccc(S(=O)(=O)NCc2ccccn2)cc1NC(=O)c1ccccc1	58*	x	0	-11	51	0	75*	57*
O=C(NCC1CCN(Cc2ccccc2F)CC1)Nc1cc(F)ccc1F	-11	4	1	8	-4	0	x	x
O=C(COc1cccc(-n2cnnn2)c1)Nc1ccccc1	-3	-3	0	-7	-3	-47	x	x
FC(F)(F)c1cccc(NC(=S)N(CCCN2CCCC2)Cc2cccn2Cc2ccc(Cl)cc2)c1	96*	27	12	-5	130*	-8	54*	30
CN(C)S(=O)(=O)n1cc(/C=C(\NC(=O)c2ccccc2Cl)C(=O)N2CCOCC2)c2ccccc21	62*	0	-1	-4	-1	3	-5	x
COc1ccc(CNC(=O)C2=CC(c3ccc(C)cc3)=NS(=O)(=O)N2C)cc1	13	-6	1	0	x	-2	x	x
CCN1C(=O)[C@H]2[C@@H](c3ccc(-c4ccccc4)cc3)N[C@@](CC(C)C)(C(=O)OC)[C@H]2C1=O	30	10	0	9	24	4	x	x
CCOc1ccc(-c2nnn(CC(=O)NCc3ccc(OC)cc3)n2)cc1OCC	62*	5	-1	-4	1	1	16	x
CCCCn1nnnc1C(c1cc2ccccc2o1)N(C)Cc1ccc(Cl)cc1 (stereo not given)	x	x	0	x	x	x	x	x
O=c1[nH]c2cc3c(cc2cc1C(c1nnnn1Cc1ccccc1)N1CCCc2ccccc21)OCO3 (stereo not given)	100*	x	x	-8	-5	-1	10	x
Cc1ccc(C)c(CN2C(=O)c3ccccc3S(=O)c3ccc(C(=O)N4CCN(c5ccccn5)CC4)cc32)c1 (stereo not given)	99*	8	5	15	52	0	89*	54*
Cc1ccc(NC(=O)c2ccc(NCCCN3CCOCC3)c([N+](=O)[O-])c2)cc1Cl	56*	24	0	-1	51	-7	37	69*
CCN(c1ccccc1)S(=O)(=O)c1ccc(OC)c(NC(=O)CCc2nc3ccccc3c(=O)[nH]2)c1	17	x	-1	-3	-7	3	x	x
COC(C/C=C\C(=O)[C@@H](C)OCc1ccccc1)OC	11	-4	x	-3	-17	x	x	x
CN(CC(=O)Nc1cccc(F)c1)CC(=O)N(C)CC(=O)Nc1ccccc1Br	-1	x	-2	x	x	1	x	x
CCOC(=O)C1=C(c2ccccc2)NC(=O)NC1c1ccc(O)c(Cl)c1 (stereo not given)	94*	x	0	-2	8	-2	56*	30
CCc1nnc(NC(=O)c2nc(S(=O)(=O)Cc3cccc(C)c3)ncc2Cl)s1	100*	-30	-1	2	110*	0	99*	51*
O=C(Nc1nnc(-c2ccc(Cl)cc2)o1)Nc1ccccc1Cl	17	-7	-1	-6	11	0	x	x
CCOC(=O)Nc1ccc(C(N)=O)cc1	-7	5	-2	3	-4	-2	x	x
